Source: PubChem (several laboratories)
This is a sample that favours compounds with a hit; in the whole collection about 32% have one here.
CYP2C9 inh: blocks human cytochrome P450 2C9; P11712; CYP2C9 Supersomes, luciferin-H conversion, luminescence; inhibition, % at 5 µM; hit rate 20% among 96,000; AID 777;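 active = blocking of liver enzyme CYP2C9 beyond about 50% at 5 µM, limit read from the data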
Target sequence (P11712 whole entry, looked up): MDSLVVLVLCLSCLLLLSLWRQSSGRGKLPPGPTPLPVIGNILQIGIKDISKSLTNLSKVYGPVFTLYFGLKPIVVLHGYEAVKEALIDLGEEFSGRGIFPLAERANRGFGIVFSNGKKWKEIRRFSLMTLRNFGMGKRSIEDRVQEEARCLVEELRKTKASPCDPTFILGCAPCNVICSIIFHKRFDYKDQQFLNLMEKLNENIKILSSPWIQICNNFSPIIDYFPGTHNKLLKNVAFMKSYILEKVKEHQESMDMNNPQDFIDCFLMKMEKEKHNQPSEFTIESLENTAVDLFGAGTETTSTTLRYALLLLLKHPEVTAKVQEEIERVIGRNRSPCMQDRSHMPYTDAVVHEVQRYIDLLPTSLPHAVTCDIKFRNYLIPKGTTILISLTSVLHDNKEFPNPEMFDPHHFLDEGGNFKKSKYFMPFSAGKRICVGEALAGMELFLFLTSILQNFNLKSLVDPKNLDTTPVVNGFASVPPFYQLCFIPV
PostGolgi yeast: growth inhibition of a yeast mutant, post-Golgi transport screen; inhibition, % at 10 µM; post-Golgi transport phenotypic cell assay; AID 739; hit rate 0.9% among 98,000;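 note: yeast cells grown in 1536-well plates; yeast grown about 18 h at 30C before absorbance read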
CYP2C19 inhib: inhibitors of human CYP2C19; P33261; CYP2C19 Supersomes, luciferin-H EGE luminescence, 30 min; inhibition, % at 5 µM; hit rate 21% among 96,000;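 active = CYP2C19 inhibition above a set limit at 5 µM in the primary screen, cut at about 50% in these data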;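 note: plate controls were negative control wells for no effect and 2.5 mM tranylcypromine positive control for full effect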
CYP2C9 act: CYP2C9 (human) activation. hit rate 1.4% among 96,000. activation factor at 5 µM. recombinant CYP2C9, luciferin-H conversion, luminescence; stronger effect = higher value; factor 1 = untreated enzyme, 0 = blocked. P11712;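 active = activation factor of 2 or more for CYP2C9 at a 5 µM dose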;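 note: 0 = sulfaphenazole-blocked wells and 1 = vehicle-only wells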
PostGolgi ctrl: yeast control strain growth, post-Golgi counter-screen | efflux-deficient yeast background strain, growth absorbance A615, 16 h | hit rate 5% among 98,000 | inhibition, % at 10 µM | AID 738
CYP2C19 activ: increases human CYP2C19 enzyme activity; 96,000 tested, under 10 active; recombinant CYP2C19, luciferin-H EGE luminescence; stronger effect = higher value; 0 = fully inhibited enzyme, 1 = untreated enzyme; activation factor at 5 µM; P33261;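 active = activation factor of at least 2 at 5 µM in the primary screen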;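 note: 0 = wells with 2.5 mM tranylcypromine and 1 = vehicle-only wells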
* = called active by the depositor; nt = no result shown. Cut-off read from the data, not from the text of the source, unless noted: active = inhibition above about 30%; inactive = the rest.

SMILES	CYP2C9 inh	PostGolgi yeast	CYP2C19 inhib	CYP2C9 act	PostGolgi ctrl	CYP2C19 activ
CN(C)c1ccc(NC(=O)CSc2nnc(-c3cccs3)n2Cc2ccco2)cc1	44	4	27	0.6	17	0.7
COC(=O)COc1ccc(S(=O)(=O)NCC2CCCO2)cc1Cl (configuration not stated)	-6	-7	17	1.1	8	0.8
O=C(NCCc1ccccc1)c1cccs1	5	14	53*	1	3	0.5
O=C(c1ccccc1)c1nc[nH]c1C(=O)Nc1ccccc1	9	-3	15	0.9	15	0.9
O=C(CN(Cc1ccc2c(c1)OCO2)C(=O)CNC(=O)c1ccco1)NC1CCCCC1	83*	3	61*	0.2	2	0.4
O=C(Nc1nnc(C(F)(F)F)s1)C1COc2ccccc2O1 (configuration not stated)	99*	-2	56*	0	23	0.4
c1ccc(C(Cc2nc(-c3ccncc3)no2)c2ccccc2)cc1	90*	-5	98*	0.1	35*	0
O/N=C/c1ccccc1Oc1ccccc1	45	2	73*	0.5	11	0.3
CC(C)(C)c1nnc(NC(=O)C2CCN(c3ncccn3)CC2)s1	11	0	-17	0.9	8	1.2
O=C(CN1CCN(Cc2ccc(F)cc2Cl)C1=O)NCCc1ccc(Cl)cc1	67*	22	37	0.3	37*	0.6
CCOC(=O)N1CCN(C(=O)CN(Cc2ccccc2)S(=O)(=O)c2ccc(OC)c(C)c2)CC1	27	-5	64*	0.7	30*	0.4
Cc1ccc(C2/C(=C(/O)c3ccc(Cl)cc3)C(=O)C(=O)N2CC2CCCO2)o1 (configuration not stated)	27	9	-16	0.7	6	1.2
O=C(OCc1ccc(Cl)cc1Cl)c1ccncc1	44	7	69*	0.6	14	0.3
Cn1c(=O)cc(OCC(=O)N2CCC(N3CCCCC3)CC2)c2ccccc21	-17	2	-22	1.2	16	1.2
COCCOCC(O)CN1CCN(c2ccc(C)cc2)CC1 (configuration not stated)	3	0	8	1	6	0.9
CCOc1ccc(S(=O)(=O)Nc2cc(Sc3ncn[nH]3)c3oc(=O)sc3c2)cc1	67*	2	69*	0.3	-6	0.3
COc1ccc(NC(=O)CSc2nc3ccccc3c(=O)n2CCNC(C)=O)cc1	58*	-10	94*	0.4	2	0.1
Cc1ccnc(NC(=O)CCC(=O)N(CC(=O)NCC2CCCO2)Cc2ccc(F)cc2)c1 (configuration not stated)	-3	8	-6	1	1	1.1
Clc1ccc(-c2nc(-c3ccccn3)no2)cc1Cl	-8	9	13	1.1	5	0.9
CCSc1nnc(NC(=O)NCC(F)(F)F)s1	-5	45*	-6	1.1	-4	1.1
CCOC(=O)c1c(C)nc2c(c1-c1cc(OC)c(OC)c(OC)c1)C(=O)c1ccccc1-2	26	-2	33	0.7	26	0.7
COc1ccccc1NC(=O)CSC(N)=O	21	-7	30	0.8	4	0.7
O=C(Nc1cc(C(F)(F)F)ccc1-n1cncn1)c1ccc(Br)cc1	10	-1	24	0.9	2	0.8
O=C(OCc1ccc(F)cc1Cl)c1ccccn1	17	0	80*	0.8	0	0.2
Cc1cc(C)n(Cc2ccc(NC(=O)c3c([N+](=O)[O-])c(C)nn3C)cc2)n1	29	3	-9	0.7	1	1.1
SMILES	CYP2C9 inh	PostGolgi yeast	CYP2C19 inhib	CYP2C9 act	PostGolgi ctrl	CYP2C19 activ
COc1ccc(OC)c(NC(=O)CSc2ncccn2)c1	-6	-4	31	1.1	9	0.7
CC(=O)Nc1nnc(-c2ccc3c(c2)CCCC3)o1	-1	-9	18	1	0	0.8
COC(=O)c1c(NC(=O)CN2CCC(C)CC2)c2c(C)cccc2n1C	6	26	20	0.9	11	0.8
CCc1ccc(C(=O)CSc2n[nH]c(C)n2)cc1	35	-4	89*	0.6	2	0.1
c1ccc(COc2ccc(OCCCNC3CCCC3)cc2)cc1	1	14	11	1	11	0.9
O=C(CN(Cc1ccco1)C(=O)Cn1nnc(-c2ccc(F)cc2)n1)NC1CCCC1	39	-9	15	0.6	1	0.9
Cn1c(SC2C(=O)CC(C)(C)CC2=O)nnc1-c1ccco1	2	-5	2	1	0	1
COc1ccc(-n2c(N3CCN(C)CC3)nc3sc4c(c3c2=O)CCCCC4)cc1	41	0	64*	0.6	3	0.4
COc1ccc(C2CCCN2C(=O)Nc2ccc(Cl)cc2)cc1OC (configuration not stated)	49	4	73*	0.5	24	0.3
COC(=O)C(CCSC)NC(=O)CNS(=O)(=O)c1ccc(Br)cc1 (configuration not stated)	49	-9	15	0.5	11	0.9
CCC(=O)N(CCC(c1ccccc1)c1ccco1)Cc1cccs1 (configuration not stated)	69*	-16	36	0.3	48*	0.6
O=C(O)c1ccc(SCc2cnc(Cl)s2)cc1	-32	-17	-1	1.3	6	1
COc1ccc(S(=O)(=O)N(CCc2ccccc2)CC(=O)O)cc1Cl	12	4	2	0.9	1	1
CCN(CC)C(=S)Sc1c(-c2ccccc2)c2cc(Cl)ccc2[nH]c1=O	8	18	-16	0.9	32*	1.2
Cc1cc(C(=O)CSc2ccc(Cl)cc2)cc(C)c1OC(=S)N(C)C	67*	-4	44	0.3	0	0.6
c1ccc(-c2nnc(-c3c[nH]c4ccccc34)nc2-c2ccccc2)cc1	99*	3	10	0	15	0.9
COc1ccc(NCC(=O)Nc2ccc(Cl)cc2C)c(OC)c1	99*	8	93*	0	22	0.1
O=C(NCCCNC(=O)c1cccs1)c1cccs1	42	2	27	0.6	20	0.7
O=C(CNc1cccc(Cl)c1)c1ccc(Cl)cc1	15	4	86*	0.9	17	0.1
Cc1ccc2nc(NC(=O)C3CCCN(S(=O)(=O)c4cccc5nsnc45)C3)sc2c1 (configuration not stated)	52*	-4	50	0.5	17	0.5
CCCCOCCCNC(=O)CN1C(=O)c2ccccc2C1=O	-9	5	-6	1.1	-3	1.1
Cc1ccc(-c2cc(C(F)F)n3ncc(C(=O)Nc4ccc(S(=O)(=O)Nc5ccccc5C)cc4)c3n2)cc1	82*	0	6	0.2	2	0.9
